This passage reports growth results from PubChem BioAssay (NCI).

About 83,000 compounds went through this panel and 20% of them were active in at least one assay; those are over-represented in the sample as a whole.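 Growth was measured after 48 h exposure to one concentration of compound in 96-well plates. Values under 10 count as active.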 Unmarked numbers belong to inactive results. The source made the active and inactive calls.

The subject of one test is NCI-H522 lung. Nature of the test: NCI-60 one-dose screen, 48 h (100 = growth as untreated, 0 = no growth, -100 = all killed). To be noted: 10 µM unless noted.
For the compound `COc1ccc(C(=O)c2c(N)nc3n2CCCC3)cc1OC`, the growth is 81.7%.
`CC1CN(CCCOC(=O)Nc2ccc(Cl)cc2)CCN1C(C)(C)C` (stereo unspecified): the growth was 97.5%.
As for `CCN(CC)c1ccc2nc3c4ccccc4c(=O)cc-3n(-c3ccccc3)c2c1`, the growth was -8.95% (active).
`C=CCOc1c(Br)cc(Br)cc1Br`: the growth was 27.6%.
Take `Brc1ccccc1Cn1c(-c2cncs2)nc2ccccc21`: the growth was 66.8%.
Same read-out and setting: the same measure for `CCN(CC)CCCNc1cccc2c(C)cc(OC)nc12`: 87.5%.
The same measure, in the same setting: in the case of `O=C(NO)c1ccc(NCc2csc3ccccc23)cc1` it was 33.1%.
The same measure, in the same setting: the same measure for `CCNS(=O)(=O)c1ccc(C)cc1`: 114%; for `CC(=O)[C@@]1(O)[C@H](C)C[C@H]2[C@@H]3C=C(C)C4=Cc5c(cnn5-c5ccccc5)C[C@]4(C)[C@H]3[C@@H](O)C[C@@]21C`: -2.67% (active).
As for `O=C1OC(c2ccc(-c3ccccc3)cc2)=C/C1=C/c1c(Cl)cccc1Cl`, the growth was 89.3%.
For the compound `COc1ccc(-c2nc(-c3ccccc3OCc3ccccc3OC)nc(C)c2C(C)=O)cc1`, the growth is 78.3%.
As for `COc1ccc(C2CC(c3cccc(Nc4ccnc5cc(Cl)ccc45)c3)=NN2c2ccccc2)cc1` (stereo unspecified), the growth was 54.4%.
In the case of `Cc1cc(C)c2c(NC(=O)Nc3ccc(Cl)c(Cl)c3)n[nH]c2n1`, the growth is 92.6%.
The same measure, in the same setting: the same measure for `COc1ccc(/C(=C\c2ccc3c(c2)OCO3)C(=O)Nc2nc3ccc(F)cc3s2)cc1OC`: 94.2%; for `Cc1[nH]n(C(=O)c2ccncc2)c(=O)c1N=Nc1ccc(O)c(C(=O)O)c1`: 104%; for `Cc1cc(NC(=O)C2c3ccccc3C(=O)N(CC(C)C)C2c2cccs2)no1` (stereo unspecified): -66.5% (active).
Same read-out and setting: in the case of `CC(C)N=C1CCCC1C(=S)SSC(=S)C1CCCC1=NC(C)C` (stereo unspecified) it was 8.07% (active); in that of `COCCCNCC(=O)Nc1c(C)cccc1C`, 112%.
Turning to `Clc1ccc(Nc2ncnc3c2sc2ncccc23)cc1`, the growth was 31.5%.
Still for that read-out and setting: in the case of `CNC(=O)c1cc(Oc2ccc(NC(=O)c3nc(S(C)(=O)=O)sc3-c3ccc(F)cc3)cc2)ccn1` it was 53.4%.
Still for that read-out and setting: in the case of `O=C(/C=C/c1ccccc1)C(Br)C(Br)c1ccccc1` (stereo unspecified) it was -78.3% (active); in that of `C#CC[C@@H]1C[C@]2(C)[C@H]3CC[C@@H]4[C@H]5C(C(=C)C)CC[C@]5(C(=O)NCCN(CCN)CCN)CC[C@@]4(C)[C@]3(C)CC[C@H]2C(C)(C)[C@H]1OC(C)=O` (stereo partly specified), 61.7%; in that of `[Ag].[Ag].[NH-]S(=O)(=O)c1ccc(N=Nc2cc(N=Nc3ccc(S([NH-])(=O)=O)cc3)c3c(NC(=O)C(Cl)Cl)cccc3c2OC(=O)C(Cl)Cl)cc1.[c-]1nccs1.[c-]1nccs1`, -86.4% (active).
`Oc1ccc(-c2cnc(-c3ccccc3)[nH]2)c(O)c1`: the growth is 99.8%.

For the next test, the system named is A549/ATCC NSCLC. The test is described as above. To be noted: 10 µM unless noted.
Turning to `O=C(C=P(c1ccccc1)(c1ccccc1)c1ccccc1)CCl`, the growth was 23.1%.
Consider `CS(=O)(=O)Nc1cc(-c2cc3ncc(C#N)c(Nc4ccc(Oc5ccccc5)c(Cl)c4)c3s2)cnc1Cl`, for which the growth was 55.2%.
For the compound `O=C(c1ccccc1)N(CCCCl)C(=O)N(CCCCl)C(=O)c1ccccc1`, the growth is 87.7%.
Same read-out and setting: the same measure for `CCCCn1c(-c2ccc(F)cc2)nc2cc(OC)c(OC)cc2c1=O`: 19.7%.
Consider `Cc1ccccc1N1C(c2ccccc2)=NNC12C=CC(=O)c1c(O)cccc12` (stereo unspecified), for which the growth is 68.1%.
Still for that read-out and setting: the same measure for `O=C(C(=O)c1cccnc1)c1cccnc1`: 111%.
Turning to `COc1c(B(O)O)cccc1-c1nc2ccc3[nH]ncc3c2c2c1CCCC2`, the growth was 8.01% (active).
Take `COC(=O)c1cc2oc(/C=N/NC(=O)c3cc4oc(-c5cccc(C(F)(F)F)c5)cc4[nH]3)cc2n1Cc1ccccc1`: the growth was 20.6%.
With `Fc1ccc(-c2nnc(N3CCOCC3)c3ccccc23)cc1`, the growth is 102%.
Regarding `COc1cc(C)c2c(=O)c3c(oc2c1)C(=O)c1c(O)c(OC)cc(O)c1C3=O`, the growth was 7.31% (active).
As to `COc1ccc(C2=CC(c3ccc(OC)cc3Br)N3C=CSC3=N2)cc1` (stereo unspecified), the growth is 41.8%.
The same measure, in the same setting: the same measure for `CC1=C(C(=O)Nc2ccc(F)cc2)C(c2ccc(Cl)cc2)C2=C(CC(C)(C)CC2=O)N1` (stereo unspecified): 78.3%; for `Cc1ccc(NC(=O)c2nc(S(C)=O)oc2-c2ccc(F)cc2)cc1Nc1nccc(-c2cccnc2)n1` (stereo unspecified): 95.4%; for `COc1ccc(C(=O)c2c(N)nc3n2CCCC3)cc1OC`: 102%.
For the compound `CC1CN(CCCOC(=O)Nc2ccc(Cl)cc2)CCN1C(C)(C)C` (stereo unspecified), the growth was 103%.
For `CCN(CC)c1ccc2nc3c4ccccc4c(=O)cc-3n(-c3ccccc3)c2c1`, the growth was 11.6%.
On the same count and under the same terms, in the case of `C=CCOc1c(Br)cc(Br)cc1Br` it was 59.7%.
Turning to `Brc1ccccc1Cn1c(-c2cncs2)nc2ccccc21`, the growth was 82.7%.
In the case of `CCN(CC)CCCNc1cccc2c(C)cc(OC)nc12`, the growth is 94.8%.
Still for that read-out and setting: in the case of `O=C(NO)c1ccc(NCc2csc3ccccc23)cc1` it was 70.3%; in that of `CCNS(=O)(=O)c1ccc(C)cc1`, 95.8%; in that of `CC(=O)[C@@]1(O)[C@H](C)C[C@H]2[C@@H]3C=C(C)C4=Cc5c(cnn5-c5ccccc5)C[C@]4(C)[C@H]3[C@@H](O)C[C@@]21C`, 14.5%.
For the compound `O=C1OC(c2ccc(-c3ccccc3)cc2)=C/C1=C/c1c(Cl)cccc1Cl`, the growth was 11%.
For `COc1ccc(-c2nc(-c3ccccc3OCc3ccccc3OC)nc(C)c2C(C)=O)cc1`, the growth was 79.7%.
On to `COc1ccc(C2CC(c3cccc(Nc4ccnc5cc(Cl)ccc45)c3)=NN2c2ccccc2)cc1` (stereo unspecified), for which the growth is 52.1%.
On the same count and under the same terms, the same measure for `Cc1cc(C)c2c(NC(=O)Nc3ccc(Cl)c(Cl)c3)n[nH]c2n1`: 101%; for `COc1ccc(/C(=C\c2ccc3c(c2)OCO3)C(=O)Nc2nc3ccc(F)cc3s2)cc1OC`: 99.7%; for `Cc1[nH]n(C(=O)c2ccncc2)c(=O)c1N=Nc1ccc(O)c(C(=O)O)c1`: 21.9%.
Take `Cc1cc(NC(=O)C2c3ccccc3C(=O)N(CC(C)C)C2c2cccs2)no1` (stereo unspecified): the growth is 35.3%.
On the same count and under the same terms, in the case of `CC(C)N=C1CCCC1C(=S)SSC(=S)C1CCCC1=NC(C)C` (stereo unspecified) it was 71.1%; in that of `COCCCNCC(=O)Nc1c(C)cccc1C`, 96.7%; in that of `Clc1ccc(Nc2ncnc3c2sc2ncccc23)cc1`, 27.9%.
On to `CNC(=O)c1cc(Oc2ccc(NC(=O)c3nc(S(C)(=O)=O)sc3-c3ccc(F)cc3)cc2)ccn1`, for which the growth is 94.8%.
For the compound `O=C(/C=C/c1ccccc1)C(Br)C(Br)c1ccccc1` (stereo unspecified), the growth was 47.2%.
Consider `C#CC[C@@H]1C[C@]2(C)[C@H]3CC[C@@H]4[C@H]5C(C(=C)C)CC[C@]5(C(=O)NCCN(CCN)CCN)CC[C@@]4(C)[C@]3(C)CC[C@H]2C(C)(C)[C@H]1OC(C)=O` (stereo partly specified), for which the growth is 53.4%.
Still for that read-out and setting: the same measure for `[Ag].[Ag].[NH-]S(=O)(=O)c1ccc(N=Nc2cc(N=Nc3ccc(S([NH-])(=O)=O)cc3)c3c(NC(=O)C(Cl)Cl)cccc3c2OC(=O)C(Cl)Cl)cc1.[c-]1nccs1.[c-]1nccs1`: 83.5%.
On the same count and under the same terms, the same measure for `Oc1ccc(-c2cnc(-c3ccccc3)[nH]2)c(O)c1`: 24.8%.
